Compound activity: PubChem BioAssay, National Center for Advancing Translational Sciences (NCATS)
The list is not random: actives were taken first. Their share in the collection is about 1.7%.
ALOX12 inh: ALOX12 (human) lipoxygenase inhibition; P18054; purified 12hLO, xylenol orange hydroperoxide absorbance; Potency, µM (top dose mostly 108 µM), for inactives: top-dose activity change, negative = inhibition, usual class: inhibitors; 580,000 tested, 1.1% active; AID 1671190; also: % is scaled to controls: 0 for no effect and ±100 for the full control effect
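Purified human 12hLO (150 nM final) in 25 mM Hepes, 0.01% Triton X-100, pH 7.0 was preincubated 15 min at room temperature with compound. Then 40 uM arachidonic acid was added, 30 min. Hydroperoxide was read by Fe-XO absorbance ratio 573/405 nm.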
GRP78 ERSR act: inducers of ER stress response in human glioma cells. Potency, µM, for the others: top-dose activation, usual class: activators. 420,000 tested, 0.02% active. U87-MG GRP78 promoter luciferase reporter, 16 h; also: series mostly up to about 76 µM; % of control where 0% means no effect; nearly all actives have a fitted effect of over 35% in size
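Stably transfected U87-MG human glioma cells carrying a GRP78-based luminescent sensor were seeded at 1000 cells/well, pin-dosed with compounds and incubated 16 h. Luciferase reagent was then added, and end-point luminescence was read after 10 min at room temperature.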
Anesthetic bind: candidate novel general anesthetic via apoferritin binding; P02791; apoferritin/1-aminoanthracene competitive binding, fluorescence; Potency, µM (top dose mostly 77.5 µM), inactives show at the highest dose activity change, negative = displacement, most hits filed as inhibitors; 350,000 tested, 0.074% active; AID 485281; also: % is scaled to controls: 0 for no effect and ±100 for the full control effect; nearly all actives have a fitted effect of over 20% in size
Target sequence (P02791 2-175 limits assumed): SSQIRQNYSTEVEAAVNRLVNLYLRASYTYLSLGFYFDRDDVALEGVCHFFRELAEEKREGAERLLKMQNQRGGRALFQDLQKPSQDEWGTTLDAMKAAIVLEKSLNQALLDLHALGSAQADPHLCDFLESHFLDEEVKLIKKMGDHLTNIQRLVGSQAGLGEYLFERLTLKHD
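Steps: apoferritin (10 uM) was premixed with half-saturated 1-AMA in PBS, compounds were pin-transferred, plates stood 10 min at room temperature, fluorescence was read at 380/535 nm, and curves were fitted with a Hill equation.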
IDH1 R132H inh: inhibitors of human mutant IDH1 R132H. 390,000 tested, 0.093% active. AID 602179. Potency, µM (doses to about 76.6 µM), for inactives: at the top dose activity change, negative = inhibition, most hits filed as inhibitors. IDH1-R132H enzyme, NADPH consumption, diaphorase/resazurin fluorescence; also: % is scaled to controls: 0 for no effect and ±100 for the full control effect; nearly all actives have a fitted effect of over 65% in size
Target sequence (O75874 whole entry R132H, stated change not applied): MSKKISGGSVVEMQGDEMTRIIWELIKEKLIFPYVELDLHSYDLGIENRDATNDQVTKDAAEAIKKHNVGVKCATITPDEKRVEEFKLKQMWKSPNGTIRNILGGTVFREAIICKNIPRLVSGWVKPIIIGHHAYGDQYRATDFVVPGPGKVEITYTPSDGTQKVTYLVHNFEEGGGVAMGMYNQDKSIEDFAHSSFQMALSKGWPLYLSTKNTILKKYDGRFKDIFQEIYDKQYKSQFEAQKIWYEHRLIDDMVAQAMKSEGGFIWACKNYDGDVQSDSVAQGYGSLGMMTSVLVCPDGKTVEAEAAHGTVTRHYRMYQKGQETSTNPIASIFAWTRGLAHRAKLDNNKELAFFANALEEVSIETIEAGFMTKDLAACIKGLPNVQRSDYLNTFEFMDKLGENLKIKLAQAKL
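IDH1-R132H (0.5 ug/mL dispensed) in pH 7.5 Tris buffer was preincubated 30 min with compound, then given a substrate mix of 0.016 mM NADPH and 2 mM alpha-KG for 80 min at room temperature; remaining NADPH was read by diaphorase/resazurin fluorescence.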
TrxR1 inh: blocks rat thioredoxin reductase 1 | Potency, µM (highest dose often 114 µM), for inactives: at the top dose activity change, negative = inhibition, usual class: inhibitors | 390,000 tested, 1% active | recombinant rTrxR1, NADPH fluorescence consumption, selenite substrate | O89049; also: % is scaled to controls: 0 for no effect and ±100 for the full control effect; nearly all actives have a fitted effect of over 65% in size
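Rat TrxR1 (90 nM in the dispensed reagent) was pre-reduced with 400 uM NADPH for 5 min at room temperature, then incubated with compound for 15 min. After 400 uM selenite was added, NADPH fluorescence (Ex 340/Em 450 nm) was followed for 8 min.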
TrxR1 substrate: substrates of rat thioredoxin reductase 1 | O89049 | purified TrxR1 substrate turnover, NADPH consumption readout | Potency, µM (titrated, usually from 114 µM), for inactives: at the highest dose activity change, negative = substrate turnover | 390,000 tested, 0.01% active; also: % is scaled to controls: 0 for no effect and ±100 for the full control effect; nearly all actives have a fitted effect of over 50% in size
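Rat TrxR1, dispensed at 90 nM, was prereduced with 400 uM NADPH (final) for 5 min at ~22 deg C, then incubated with compound 15 min before 400 uM selenite. A first-read NADPH fluorescence drop versus no-compound background flagged substrates.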
An asterisk follows results filed as active; u = inconclusive; x = no result given; [ ] = another dose, or the depositor's remark. Calls follow the shape of the dose curve; as a rule, active = well fitted curve in the direction sought with a large enough effect; inconclusive = small, poorly fitted or top-dose-only effect, or another doubt; inactive = no such curve, though single readings can be large; an effect the other way counts as inactive or inconclusive. Potency is read from the fitted curve at half-maximal effect.

SMILES | ALOX12 inh | GRP78 ERSR act | Anesthetic bind | IDH1 R132H inh | TrxR1 inh | TrxR1 substrate
Cc1cccc2cc(CN(Cc3ccccc3)Cc3nnnn3Cc3ccccc3)c(=O)[nH]c12 | x | -3% | x | x | -22% | 23%
COc1ccc(S(=O)(=O)N(c2onc(C)c2Cl)S(=O)(=O)c2ccc(OC)c(OC)c2)cc1OC | 18µM* | -7% | -1% | 6% | 4% | 0%
CCCc1noc(-c2cn(C3CCN(C(=O)c4ccc(OC)cc4C)CC3)nn2)n1 | 9% | x | x | x | x | x
COc1ccccc1N1CCN(C(=O)CC2NC(=O)NC2=O)CC1=O (centres undefined) | 37% | x | x | x | x | x
CCCCOc1ccc(C(=O)N(Cc2ccco2)Cc2ccco2)cc1 | 18µM* | -3% | -6% | 22% | -14% | -11%
CCOc1ccc(N(Cc2cc3cc(C)ccc3[nH]c2=O)C(=O)c2cccc(OC)c2)cc1 | -9% | x | x | x | x | x
CCOCCCNC(=O)c1cc2c(=O)[nH]c(-c3ccccc3)cn2n1 | 16% | x | x | x | x | x
Cc1cnc(C2CCN(C(=O)c3ccc(Cl)cc3)CC2)[nH]1 | 2%[6.33 µM] | x | x | x | x | x
O=C(NCCC(c1ccccc1)c1ccccc1)c1cnccn1 | -12% | 1% | -3% | 4% | -16% | -8%
COc1cc(C(=O)NC(=S)NC(C)C)cc(OC)c1OC | 35µM* | 1% | -4% | 2% | -13% | -8%
CC1=NN(c2ccccc2)C(=O)/C1=C/c1ccc(Cl)cc1 | 6.3µM* | -2% | -21% | -12% | -24% | -2%
O=C(Oc1ccccc1[N+](=O)[O-])c1cccnc1 | 0% | 2% | -19% | -1% | 14µM* | -4%
C/C(=C\C(=O)OCC(=O)NCc1ccccc1)C(=O)OCC(=O)NCc1ccccc1 | -16% | -4% | 7% | -3% | -5% | -7%
Cc1cc(C)nc(NCC(O)CNc2ccccc2Cl)n1 (centres undefined) | 40µM* | -3% | -16% | 3% | -12%[57.1 µM] | 0%[57.1 µM]
O=C(Cc1ccc([N+](=O)[O-])cc1)N/N=C/c1ccc([N+](=O)[O-])o1 | u | 1% | u | -10% | 14µM* | -3%
O=C(N/N=C/c1ccc(Br)s1)c1cccc(Cl)c1 | 10% | x | x | x | x | x
CC(C)(C)c1ccc(-n2nc(C(N)=O)c(O)cc2=O)cc1 | -10% | -2% | 0% | 3% | 21%[57.1 µM] | 2%
COCCNC(=S)N/N=C(\C)c1ccc(Cl)c(Cl)c1 | u | -2% | -14% | 3% | 19% | -2%
Cc1c(Cl)cccc1NC(=S)NCCC(c1ccccc1)c1ccccc1 | 25µM* | -10% | 134% | 7% | -3%[57.1 µM] | 8%[57.1 µM]
CCOc1ccc(C=Nc2ccc(N(C)C)cc2)cc1 | 32µM* | x | x | x | x | x
O=C1c2sc3nc4ccccc4n3c2C(=O)N1c1ccccc1Cl | u | 0% | -22% | 5% | 4µM* | -6%
CC(C)n1cnnc1CC1CCCN(S(=O)(=O)c2ccc(F)cc2)C1 (centres undefined) | 17% | x | x | x | x | x
CC(C)(C)N(CC#CCC(O)(c1ccccc1)c1ccccc1)CCO | 7.9µM* | -2% | -1% | 1% | -6% | 2%
S=c1[nH]nc(Nc2ccc(Cl)cc2)s1 | u | -5% | 1% | 11% | -12% | -3%
Oc1ccc(-n2nnnc2SCc2ncc(-c3ccc(Cl)cc3)o2)cc1 | 32µM* | x | x | x | x | x
SMILES | ALOX12 inh | GRP78 ERSR act | Anesthetic bind | IDH1 R132H inh | TrxR1 inh | TrxR1 substrate
COc1cccc(-c2cncnc2-n2ccnc2)c1 | u | 4% | 3% | x | x | x
Cc1ccc(NC(=O)COC(=O)CCNS(=O)(=O)c2ccccc2)c(Cl)c1 | 2% | x | x | x | x | x
CN(Cc1ccc(Cl)cc1)C(=O)CCl | -1% | -15% | -9% | 11% | 6.3µM* | 3%
Cc1cccc(-c2nc(CS(=O)CC(=O)N3CC(C)CC(C)C3)c(C)o2)c1 (centres undefined) | 0% | u | -7% | -9% | 40µM* | 0%
Cn1cnc([N+](=O)[O-])c1Sc1ncccc1N | 0% | 3% | -17% | 0% | 35µM* | -3%
CCCN(CCC)CCCNC(=S)Nc1ccc2nc(N3CCCC3)cc(C)c2c1 | -5% | -2% | -8% | -4% | 5% | 9%
O=C(CSc1nnc(-c2cccnc2)n1Cc1ccco1)N1c2ccccc2Sc2ccccc21 | 32µM* | -2% | u | -3% | -16%[57.1 µM] | -1%[57.1 µM]
S=C(NN=C(c1ccccc1)c1ccccn1)N(Cc1ccccn1)Cc1ccccn1 | 45µM* | -9% | x | 3% | -27% | -9%
O=c1cc(-c2ccncc2)oc2c(-c3cccc(O)c3)nccc12 | -10%[176 µM] | x | x | x | x | x
O=C1OCC(CO)(CO)N=C1NNc1ccccc1[N+](=O)[O-] | 11µM* | 8% | -3% | 2% | -7% | -12%
Fc1ccc(/C=N/Nc2ccc(Cl)c(Cl)c2)cc1 | 2.2µM* | x | x | x | x | x
COP(=O)(OC)c1ccc(NCc2cc(O)ccc2O)cc1 | u | -12% | x | 12% | 79µM* | -5%
O=C(c1cccc2nccnc12)N1CCC2(CC1)Nc1ccccc1NC2=O | 25% | x | x | x | x | x
CN1CCN(c2ccnc(-c3cccnc3)n2)CC1 | -14% | -3% | x | x | x | x
CCc1nc(N2CCN(C(=O)c3ccco3)CC2)c(C#N)c2c1COC(C)(C)C2 | -16% | -2% | -9% | -10% | -20% | 57%
COc1ccc(S(=O)(=O)N(C(=O)c2ccco2)c2cc3sc(=O)oc3c3ccccc23)cc1 | u | -8% | u | 12% | 31%[57.1 µM] | -7%
O=C(NC1CCN(c2cc(C(F)(F)F)ncn2)CC1)c1ccccc1F | -14% | x | x | x | x | x
CCc1nc2sc3ccccc3c(=O)c2c(=O)n1Cc1ccco1 | -21% | 0% | -7% | -7% | 14µM* | -6%[57.1 µM]
Cc1ccn2c(-c3csc(NCc4ccccc4)n3)c(C)nc2c1 | 11µM* | -9% | -18% | 1% | 18% | 7%
Cc1cccc(N=C2NC(=O)/C(=C/C=C/c3ccco3)S2)c1C | 10µM* | 0% | -23% | -2% | u | -16%
O=C(O)c1cccc(NC(=S)N/N=C/c2ccccc2OCc2cccc(Br)c2)c1 | 28µM* | 5% | u | -8% | -18% | -9%
CCSc1ccccc1C(=O)Nc1ccc([N+](=O)[O-])cc1OC | 40µM* | -2% | u | 5% | 10% | -10%
COc1ccc(S(=O)(=O)n2nc(OC(=O)c3ccncc3)cc2N)cc1 | 2% | -5% | -9% | 3% | 28µM* | 2%
CCc1cccc(C)c1NC(=O)c1cccc(N(C)C)c1 | 22µM* | -4% | u | 3% | 30%[57.1 µM] | 13%[57.1 µM]
Cc1cc2ccccn2c1C(=O)c1cccc([N+](=O)[O-])c1 | -28% | -7% | u | 15% | 23%[57.1 µM] | 12%[57.1 µM]
CCc1nnc(NS(=O)(=O)c2ccc(NC(=O)c3ccc(Cl)cc3)cc2)s1 | -11% | -1% | -6% | 7% | 24% | 0%
Cc1cccc(NC(=O)CSc2ccc(-c3ccco3)nn2)c1C | -23% | 0% | -5% | 0% | 13µM* | -6%
COc1ccc(C(=O)Nc2cc3c(cc2N2CCCCC2)n(C)c(=O)n3C)cc1OC | 6% | -2% | 4% | 46µM* | 16% | -4%
